Outcome and AC50 data for four molecules are collected here from PubChem BioAssay (EPA / NIEHS).

The nature of assay [1]: CEETOX_H295R_PROG: CeeTox H295R High-throughput Steroidogenesis Assay for Progesterone (PROG) (AID 2283442).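 As to AC50: human H295R adrenal cells primed with 10 µM forskolin before dosing; progesterone secreted into medium by H295R cells measured by HPLC-MS/MS.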 The conditions noted are these: actives raise or lower the signal. In short, it runs like this:
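Steps: seed H295R cells and let them adhere overnight; prime 48 h with 10 uM forskolin; dose with compound in DMSO at 0.1% final for 48 h; extract medium steroids with MTBE; measure progesterone by LC-MS/MS. MTT viability was run in the same wells.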

Read-out in assay [2]: Tumor necrosis factor receptor superfamily member 6 (Homo sapiens) (UniProt P25445)
Briefly: LTEA_HepaRG_FAS: Life Technologies and Expression Analysis (LTEA) Assay for Fas cell surface death receptor (FAS) using HepaRG (AID 2283447). The conditions noted are these: mRNA level, 48 h; actives raise or lower the signal. In short, it runs like this:
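Differentiated HepaRG cells in serum-free induction medium were exposed 48 h to 8 half-log concentrations up to 100 uM in 0.5% DMSO, in duplicate. FAS mRNA was measured by qRT-PCR normalised to ACTB, GAPDH and POLR2A; bidirectional fit versus DMSO.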

Read-out in assay [3]: Fatty acid synthase (Homo sapiens) (UniProt P49327)
Briefly: LTEA_HepaRG_FASN: Life Technologies and Expression Analysis (LTEA) Assay for Fatty Acid Synthase (FASN) using HepaRG (AID 2283448).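 As to AC50: differentiated human HepaRG liver cells in serum-free induction medium.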 The conditions noted are these: mRNA level, 48 h; actives raise or lower the signal. The gist of the method: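 HepaRG, 48 h exposure, 8-pt half-log series top 100 uM, 0.5% DMSO vehicle, duplicates. Readout: FASN transcript by Fluidigm qRT-PCR; housekeeping-normalized; bidirectional curve fit vs DMSO baseline.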

Read-out in assay [4]: Cyclin D2 (CCND2), CCND2 (gene 894)
Briefly: LTEA_HepaRG_CCND2: Life Technologies and Expression Analysis (LTEA) Assay for Cyclin D2 (CCND2) using HepaRG (AID 2283449).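 Also: CCND2 transcript measured by TaqMan qRT-PCR and normalised to three housekeeping genes.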 The conditions noted are these: mRNA level, 48 h; actives raise or lower the signal. In short, it runs like this:
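HepaRG, 48 h dosing, 8-pt half-log curve from 100 uM, 0.5% DMSO; duplicate wells. Readout: CCND2 transcript by microfluidic qRT-PCR, housekeeping-normalised; bidirectional fit vs DMSO baseline.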

Read-out in assay [5]: Cyclin Dependent Kinase Inhibitor 1A (CDKN1A), CDKN1A (gene 1026)
Briefly: LTEA_HepaRG_CDKN1A: Life Technologies and Expression Analysis (LTEA) Assay for Cyclin Dependent Kinase Inhibitor 1A (CDKN1A) using HepaRG (AID 2283450). As to conditions: mRNA level, 48 h; actives raise or lower the signal. In short, it runs like this: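 Read-out is CDKN1A mRNA by TaqMan qRT-PCR, normalized to three housekeeping genes and fitted in both directions against the DMSO baseline. Human HepaRG cells were treated 48 h with test chemicals up to 100 uM in half-log steps, 0.5% DMSO.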

Read-out in assay [6]: Cyclin D1 (CCND1), CCND1 (gene 595)
The assay can be described thus: LTEA_HepaRG_CCND1: Life Technologies and Expression Analysis (LTEA) Assay for Cyclin D1 (CCND1) using HepaRG (AID 2283451). The conditions noted are these: mRNA level, 48 h; actives raise or lower the signal. In short, it runs like this: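 HepaRG plated 48 h, medium switched to serum-free induction medium, chemicals added in duplicate (top 100 uM, half-log steps, 0.5% DMSO) for 48 h, cells lysed, RNA measured by TaqMan qRT-PCR.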

Read-out in assay [7]: catalase (CAT), CAT (gene 847)
The assay can be described thus: LTEA_HepaRG_CAT: Life Technologies and Expression Analysis (LTEA) Assay for catalase (CAT) using HepaRG (AID 2283452). The conditions noted are these: mRNA level, 48 h; actives raise or lower the signal. In short, it runs like this: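 HepaRG cells in serum-free induction medium, 0.5% DMSO vehicle, exposed 48 h in duplicate over 8 half-log concentrations from 100 uM. CAT mRNA measured by qRT-PCR, normalized to ACTB, GAPDH, POLR2A; bidirectional fit versus DMSO.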

Read-out in assay [8]: Cytochrome P450 (CYP1A1), CYP1A1 (gene 1543)
The assay can be described thus: LTEA_HepaRG_CYP1A1: Life Technologies and Expression Analysis (LTEA) Assay for Cytochrome P450 (CYP1A1) using HepaRG (AID 2283454). The conditions noted are these: mRNA level, 48 h; actives raise or lower the signal. In short, it runs like this:
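HepaRG, 48 h post-plating switched to serum-free induction medium; 8-pt conc-response (top 100 uM, half-log, 0.5% DMSO), duplicates, 48 h. Lysis in RLT, TaqMan qRT-PCR for CYP1A1; gain or loss vs DMSO.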

Read-out in assay [9]: growth arrest and DNA damage 45 (GADD45A), GADD45A (gene 1647)
The assay can be described thus: LTEA_HepaRG_GADD45A: Life Technologies and Expression Analysis (LTEA) Assay for growth arrest and DNA damage 45 (GADD45A) using HepaRG (AID 2283458). As to conditions: mRNA level, 48 h; actives raise or lower the signal. In short, it runs like this: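 HepaRG, 48 h exposure, 8 conc. (top 100 uM, half-log steps), 0.5% DMSO vehicle, duplicates. Read-out: qRT-PCR mRNA level, housekeeping-normalized (ACTB/GAPDH/POLR2A). Curves fit bidirectionally vs DMSO baseline.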

Read-out in assay [10]: Forkhead box O3 (FOXO3), FOXO3 (gene 2309)
Briefly: LTEA_HepaRG_FOXO3: Life Technologies and Expression Analysis (LTEA) Assay for Forkhead box O3 (FOXO3) using HepaRG (AID 2283459). The conditions noted are these: mRNA level, 48 h; actives raise or lower the signal. The gist of the method:
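qRT-PCR readout of FOXO3 transcript, normalized to three housekeeping genes (ACTB, GAPDH, POLR2A); gain or loss fitted against 0.5% DMSO vehicle. HepaRG cells, 48 h chemical exposure, 8-point half-log series, top 100 uM.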

Read-out in assay [11]: growth arrest and DNA damage 45 (GADD45B), GADD45B (gene 4616)
Briefly: LTEA_HepaRG_GADD45B: Life Technologies and Expression Analysis (LTEA) Assay for growth arrest and DNA damage 45 (GADD45B) using HepaRG (AID 2283461). The conditions noted are these: mRNA level, 48 h; actives raise or lower the signal. The gist of the method: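 HepaRG, ~100,000 cells/well, 48 h plating; serum-free induction medium; cpd 100 uM top, half-log x8, 0.5% DMSO, duplicate, 48 h; lysis in RLT, RNA isolation, qRT-PCR; norm ACTB/GAPDH/POLR2A; bidirectional fit vs DMSO.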

Read-out in assay [12]: ABC Transporter (ABCC3), ABCC3 (gene 8714)
The assay can be described thus: LTEA_HepaRG_ABCC3: Life Technologies and Expression Analysis (LTEA) Assay for ABC Transporter (ABCC3) using HepaRG (AID 2283462). As to conditions: mRNA level, 48 h; actives raise or lower the signal. The gist of the method:
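Human HepaRG, 48 h dosing, 8-pt half-log series from 100 uM, 0.5% DMSO vehicle, duplicates. ABCC3 mRNA by TaqMan qRT-PCR, housekeeping-normalized; bidirectional curve fit vs DMSO.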

Read-out in assay [13]: ABC Transporter (ABCB11), ABCB11 (gene 8647)
Briefly: LTEA_HepaRG_ABCB11: Life Technologies and Expression Analysis (LTEA) Assay for ABC Transporter (ABCB11) using HepaRG (AID 2283463). As to conditions: mRNA level, 48 h; actives raise or lower the signal. The gist of the method:
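HepaRG, 48 h exposure, 8-pt half-log CRC top 100 uM, 0.5% DMSO vehicle, duplicates. Readout: TaqMan qRT-PCR of ABCB11 mRNA, housekeeping-normalized (ACTB/GAPDH/POLR2A). Bidirectional fit vs DMSO baseline.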

Read-out in assay [14]: Broad substrate specificity ATP-binding cassette transporter ABCG2 (Homo sapiens) (UniProt Q9UNQ0)
The assay can be described thus: LTEA_HepaRG_ABCG2: Life Technologies and Expression Analysis (LTEA) Assay for ABC Transporter (ABCG2) using HepaRG (AID 2283465). As to conditions: mRNA level, 48 h; actives raise or lower the signal. In short, it runs like this:
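HepaRG, 48 h exposure, 8-pt half-log series from 100 uM, 0.5% DMSO vehicle, duplicates. Readout: ABCG2 transcript by qRT-PCR (Fluidigm array), housekeeping-normalized; bidirectional curve fit relative to DMSO baseline.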

Read-out in assay [15]: CFLAR gene, CFLAR (gene 8837)
Briefly: LTEA_HepaRG_CFLAR: Life Technologies and Expression Analysis (LTEA) Assay for CFLAR gene using HepaRG (AID 2283455). As to conditions: mRNA level, 48 h; actives raise or lower the signal. The gist of the method: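 qRT-PCR read-out (Fluidigm/TaqMan) of CFLAR mRNA, normalized to three housekeeping genes, in differentiated human HepaRG cells after 48 h chemical exposure; 8-point half-log series from 100 uM in 0.5% DMSO; bidirectional curve fitting versus DMSO.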

Read-out in assay [16]: Forkhead box O1 (FOXO1), FOXO1 (gene 2308)
Briefly: LTEA_HepaRG_FOXO1: Life Technologies and Expression Analysis (LTEA) Assay for Forkhead box O1 (FOXO1) using HepaRG (AID 2283456). The conditions noted are these: mRNA level, 48 h; actives raise or lower the signal. The gist of the method:
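HepaRG, 48 h exposure, 8-pt half-log series from 100 uM in 0.5% DMSO, duplicates; Fluidigm qRT-PCR mRNA, housekeeping-normalised; bidirectional fit vs DMSO baseline.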

Read-out in assay [17]: ABC Transporter (ABCB1), ABCB1 (gene 5243)
The assay can be described thus: LTEA_HepaRG_ABCB1: Life Technologies and Expression Analysis (LTEA) Assay for ABC Transporter (ABCB1) using HepaRG (AID 2283460). The conditions noted are these: mRNA level, 48 h; actives raise or lower the signal. In short, it runs like this:
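HepaRG, 48 h exposure, 8-pt half-log series from 100 uM, 0.5% DMSO vehicle, duplicates. Readout: ABCB1 transcript by Fluidigm TaqMan qRT-PCR, housekeeping-normalized; bidirectional curve fit vs DMSO baseline.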

Read-out in assay [18]: ABC Transporter (ABCC2), ABCC2 (gene 1244)
The assay can be described thus: LTEA_HepaRG_ABCC2: Life Technologies and Expression Analysis (LTEA) Assay for ABC Transporter (ABCC2) using HepaRG (AID 2283464). As to conditions: mRNA level, 48 h; actives raise or lower the signal. The gist of the method: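 HepaRG, 48 h post-plating; serum-free induction medium; cpd 8-pt, 100 uM top, half-log, 0.5% DMSO, duplicate, 48 h. Readout: ABCC2 mRNA by qRT-PCR, norm. ACTB/GAPDH/POLR2A. Bidirectional fit vs DMSO baseline.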

Assay [19] can be described thus: CEETOX_H295R_TESTO: CeeTox H295R High-throughput Steroidogenesis Assay for Testosterone (TESTO) (AID 2283457). The conditions noted are these: actives raise or lower the signal. In short, it runs like this:
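H295R, passage ≤10, 48 h dosing; media extracted with MTBE → HPLC-MS/MS for testosterone; 7-pt standard curve sets LLOQ/ULOQ; bidirectional fit vs DMSO; MTT viability same wells.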

The structures appear in SMILES notation. Activity calls are given as the source filed them. The calls were made as follows: active = hit-call score of the fitted dose curve at least 0.9, where 1 is the maximum; inactive = score below 0.9.

One may read the AC50 as the midpoint of the concentration-response curve, whichever way the signal moves.

Fatty acid synthase (Homo sapiens), sequence (P49327 whole entry, looked up): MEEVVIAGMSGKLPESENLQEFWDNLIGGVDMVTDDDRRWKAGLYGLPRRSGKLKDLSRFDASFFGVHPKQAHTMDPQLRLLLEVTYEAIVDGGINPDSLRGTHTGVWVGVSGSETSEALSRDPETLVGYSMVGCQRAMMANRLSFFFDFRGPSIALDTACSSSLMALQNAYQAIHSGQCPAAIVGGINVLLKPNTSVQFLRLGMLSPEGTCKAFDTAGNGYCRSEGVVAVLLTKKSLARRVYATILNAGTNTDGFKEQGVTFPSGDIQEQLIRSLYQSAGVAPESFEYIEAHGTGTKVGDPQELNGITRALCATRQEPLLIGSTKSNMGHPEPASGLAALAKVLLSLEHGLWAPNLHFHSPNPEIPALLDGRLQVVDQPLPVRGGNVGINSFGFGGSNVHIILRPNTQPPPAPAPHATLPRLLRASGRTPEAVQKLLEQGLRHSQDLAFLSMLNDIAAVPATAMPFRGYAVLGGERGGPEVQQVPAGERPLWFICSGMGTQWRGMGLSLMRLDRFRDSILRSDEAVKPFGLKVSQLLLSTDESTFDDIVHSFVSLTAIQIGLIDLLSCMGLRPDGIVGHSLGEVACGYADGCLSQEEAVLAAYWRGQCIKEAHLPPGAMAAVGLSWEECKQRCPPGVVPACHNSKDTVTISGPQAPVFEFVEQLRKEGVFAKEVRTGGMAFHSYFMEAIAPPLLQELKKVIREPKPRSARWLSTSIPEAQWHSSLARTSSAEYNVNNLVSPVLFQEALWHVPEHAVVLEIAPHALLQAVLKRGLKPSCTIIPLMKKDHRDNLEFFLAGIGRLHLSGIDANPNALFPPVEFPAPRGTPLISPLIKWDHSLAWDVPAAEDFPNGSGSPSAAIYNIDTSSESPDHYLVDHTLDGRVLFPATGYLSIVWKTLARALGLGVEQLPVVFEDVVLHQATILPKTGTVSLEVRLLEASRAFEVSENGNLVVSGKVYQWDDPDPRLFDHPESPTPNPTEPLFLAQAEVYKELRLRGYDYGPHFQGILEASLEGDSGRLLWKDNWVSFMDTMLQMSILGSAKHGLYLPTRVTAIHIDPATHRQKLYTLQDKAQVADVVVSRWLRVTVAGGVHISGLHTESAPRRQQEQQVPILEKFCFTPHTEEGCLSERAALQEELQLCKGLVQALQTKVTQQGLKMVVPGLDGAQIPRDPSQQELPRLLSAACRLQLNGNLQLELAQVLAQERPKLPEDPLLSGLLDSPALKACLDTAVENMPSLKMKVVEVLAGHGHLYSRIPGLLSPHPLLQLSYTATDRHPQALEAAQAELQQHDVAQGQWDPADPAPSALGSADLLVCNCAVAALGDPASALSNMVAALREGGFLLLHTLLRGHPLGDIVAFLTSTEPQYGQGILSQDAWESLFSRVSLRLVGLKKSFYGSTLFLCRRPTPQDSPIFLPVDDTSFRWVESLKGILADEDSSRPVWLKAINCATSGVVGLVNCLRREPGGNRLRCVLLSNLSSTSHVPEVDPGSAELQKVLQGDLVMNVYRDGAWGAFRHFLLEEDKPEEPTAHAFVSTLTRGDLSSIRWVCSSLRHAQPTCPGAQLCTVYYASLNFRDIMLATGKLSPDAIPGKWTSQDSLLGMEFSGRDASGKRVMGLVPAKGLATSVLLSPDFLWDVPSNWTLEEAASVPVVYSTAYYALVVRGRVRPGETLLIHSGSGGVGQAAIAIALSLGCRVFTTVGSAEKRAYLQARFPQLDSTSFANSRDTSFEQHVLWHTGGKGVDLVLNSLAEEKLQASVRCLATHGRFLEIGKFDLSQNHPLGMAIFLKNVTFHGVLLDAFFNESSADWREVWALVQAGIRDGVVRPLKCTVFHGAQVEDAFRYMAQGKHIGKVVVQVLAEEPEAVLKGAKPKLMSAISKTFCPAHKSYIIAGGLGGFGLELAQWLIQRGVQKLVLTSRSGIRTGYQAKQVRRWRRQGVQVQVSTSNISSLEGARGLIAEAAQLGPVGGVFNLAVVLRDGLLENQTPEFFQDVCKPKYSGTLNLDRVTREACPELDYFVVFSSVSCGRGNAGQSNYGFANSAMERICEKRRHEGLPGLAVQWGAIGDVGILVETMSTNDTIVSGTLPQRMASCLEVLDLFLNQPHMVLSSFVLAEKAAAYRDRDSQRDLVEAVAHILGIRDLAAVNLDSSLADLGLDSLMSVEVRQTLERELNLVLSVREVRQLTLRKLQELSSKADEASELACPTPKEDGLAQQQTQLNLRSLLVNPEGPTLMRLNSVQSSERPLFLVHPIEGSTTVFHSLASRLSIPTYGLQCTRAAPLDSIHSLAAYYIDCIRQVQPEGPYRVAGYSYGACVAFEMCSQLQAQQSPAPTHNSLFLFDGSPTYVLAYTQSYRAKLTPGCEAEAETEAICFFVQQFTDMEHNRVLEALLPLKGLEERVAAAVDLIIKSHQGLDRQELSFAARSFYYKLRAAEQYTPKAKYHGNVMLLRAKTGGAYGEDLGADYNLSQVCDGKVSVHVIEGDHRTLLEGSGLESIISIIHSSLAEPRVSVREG
Broad substrate specificity ATP-binding cassette transporter ABCG2 (Homo sapiens), sequence (Q9UNQ0 whole entry, looked up): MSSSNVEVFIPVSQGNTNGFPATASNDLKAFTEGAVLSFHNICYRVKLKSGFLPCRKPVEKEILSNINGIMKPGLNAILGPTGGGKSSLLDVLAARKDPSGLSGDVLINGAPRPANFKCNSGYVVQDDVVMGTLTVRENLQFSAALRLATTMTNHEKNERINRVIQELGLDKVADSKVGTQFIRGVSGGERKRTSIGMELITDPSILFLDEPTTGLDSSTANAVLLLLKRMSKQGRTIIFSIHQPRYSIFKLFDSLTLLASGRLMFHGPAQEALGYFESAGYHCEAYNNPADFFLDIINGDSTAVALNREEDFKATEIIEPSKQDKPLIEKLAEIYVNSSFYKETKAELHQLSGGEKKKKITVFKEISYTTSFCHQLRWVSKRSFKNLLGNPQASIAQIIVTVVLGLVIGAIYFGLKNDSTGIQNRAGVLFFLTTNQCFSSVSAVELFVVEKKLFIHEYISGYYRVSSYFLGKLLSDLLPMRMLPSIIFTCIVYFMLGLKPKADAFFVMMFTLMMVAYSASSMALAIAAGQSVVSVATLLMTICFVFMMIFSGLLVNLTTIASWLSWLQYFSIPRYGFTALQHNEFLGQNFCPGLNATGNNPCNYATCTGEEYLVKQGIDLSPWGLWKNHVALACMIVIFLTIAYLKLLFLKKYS

With `N#Cc1c(Cl)cccc1Cl`, the molecule was called inactive in assay [1], in assay [2], in [3], in [4], in [5] and in assay [6]. For the same molecule, the call in [7], in [9], in assay [10], in assay [11], in assay [12] and in assay [13] was inactive. In [14], the call was inactive. Besides, the concentration at half-maximal activity (AC50) in [8] is 50 µM (active).
As to `COP(=S)(OC)Oc1ccc([N+](=O)[O-])c(C)c1`, the AC50 in [1] is 2.59 µM (active); in assay [8] it was 50 µM (active). The outcome in [2], in assay [3], in [4], in [5], in assay [6] and in [7] was inactive. Also, the outcome in [15], in [16], in assay [9], in assay [10], in assay [17] and in [12] was inactive. Moreover, the molecule was called inactive in [13] and in assay [14].
For `CCNP(=S)(OC)O/C(C)=C/C(=O)OC(C)C` (configuration not stated), the AC50 in [1] was 50 µM (active); in [3], 36.3 µM (active); in assay [8], 14.3 µM (active); in [17], 13 µM (active); in assay [18], 13.1 µM (active); in [14], 13.6 µM (active). For the same molecule, the call in assay [2], in [4], in assay [5], in assay [6], in assay [7] and in assay [16] was inactive. Also, the outcome in assay [9], in assay [10], in assay [12] and in assay [13] was inactive.
On to `CCOc1cc(C(C)(C)C)ccc1C1COC(c2c(F)cccc2F)=N1` (configuration not stated), for which the call in assay [19] was inactive.
